Values without a mark were called inactive. Inconclusive results are not listed. Entries that show only a call come without a potency. Activity calls are given as the source filed them. Unless noted, calls follow the shape of the full dose curve.
How the values were obtained:
[1] = Nuclear factor erythroid 2-related factor 2/antioxidant responsive element (Nrf2/ARE) small molecule agonists: qHTS cell viability counter screen in human keratinocytes (AID 1919968; active = well fitted curve in the direction sought with a large enough effect in the repeat runs; an effect the other way counts as inactive or inconclusive; also: nearly all actives have a fitted effect of over 55% in size; also: potency is read from the fitted curve at half-maximal effect)
Method in brief: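 Stably transfected HaCaT (KeratinoSens), 1,500/well. Test agents in DMSO were applied for 23 h, 37 C/5% CO2. CellTiter-Fluor was incubated 1 h before the fluorescence read.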

[2] = Nuclear factor erythroid 2-related factor 2/antioxidant responsive element (Nrf2/ARE) small molecule agonists: luciferase reporter gene qHTS assay in human keratinocytes (AID 1919969); also: nearly all actives have a fitted effect of over 35% in size; also: potency is read from the fitted curve at half-maximal effect
[3] = molecular target: Gonadotropin-releasing hormone receptor (Homo sapiens) (UniProt P30968); experiment: Human gonadotropin-releasing hormone receptor (GnRHR) small molecule agonists, calcium flux assay in GnRHR-HEK293 cells (AID 1920063); also: nearly all actives have a fitted effect of over 35% in size
Method in brief: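 Stable human GnRHR HEK293 line. 18 h plating, then calcium dye for 1 h at 37 C. Agonist-mode compound addition from DMSO stocks; fluorescence monitored 3 min.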

[4] = molecular target: KiSS-1 receptor (Homo sapiens) (UniProt Q969F8); experiment: Human kisspeptin (KISS1R) small molecule agonists, calcium flux assay in KISS1R-HEK293 cells (AID 1920064; active = well fitted curve in the direction sought with a large enough effect in the repeat runs; an effect the other way counts as inactive or inconclusive)
Method in brief: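 After overnight (18 h) culture at 37 C/5% CO2, human KISS1R-HEK293 cells received calcium dye for 1 h, then test compound; emission at 540 nm (excitation 480 nm) was tracked for 3 min.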

[5] = G protein-coupled receptor (GPCR) small molecule agonists, calcium flux assay: HEK293 wild type cell line counter screen (AID 1920065)
Method in brief: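 Following 18 h incubation at 37 C/5% CO2, plates got calcium dye for 1 h; compounds, ATP or DMSO were then pinned in and fluorescence followed kinetically (480/540 nm).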

[6] = p53 small molecule agonists, cell-based qHTS assay with human liver microsomes (AID 1963577)
Method in brief: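 Cells carrying a p53-responsive bla reporter were rested 5 h (37 C, 5% CO2) before compound transfer. Human liver microsomes plus NADPH, 0.5 mg/mL final apiece, supplied metabolism during the 16 h 37 C exposure.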

[7] = p53 small molecule agonists, cell-based qHTS assay with rat liver microsomes (AID 1963578)
Method in brief: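 Fluorescence from a beta-lactamase reporter under a p53 response element was measured after cells had been incubated 16 h at 37 C with test compound and rat liver microsomes plus NADPH (0.5 mg/mL final each).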

[8] = p53 small molecule agonists, cell-based qHTS assay with human liver microsomes: qHTS cell viability counter screen (AID 1963579); also: nearly all actives have a fitted effect of over 45% in size; also: potency is read from the fitted curve at half-maximal effect
Method in brief: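 Seed p53RE-bla cells at 4,000 per well; incubate 5 h at 37 C; add compound, human liver microsomes and NADPH; incubate 16 h at 37 C; add CellTiter-Glo; after 30 min at room temperature, read luminescence.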

[9] = p53 small molecule agonists, cell-based qHTS assay: qHTS cell viability counter screen (AID 1963581); also: nearly all actives have a fitted effect of over 45% in size
Method in brief: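 qHTS counter screen: 16 h compound exposure at 37 C of p53RE-bla HCT-116 cells (4,000 per well, seeded 5 h prior), cell viability by ATP luminescence.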

[10] = molecular target: 5-hydroxytryptamine receptor 2A (Homo sapiens) (UniProt P28223); experiment: 5-hydroxytryptamine receptor 2A (HTR2A) small molecule antagonists, cell-based qHTS assay (AID 1963586); also: nearly all actives have a fitted effect of over 45% in size
Method in brief: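 CHO cells stably expressing human HTR2A were plated for 18 h at 37 C, then loaded with calcium dye for 1 h. Compounds were preincubated 5 min at room temperature before DOI (4 nM solution) was added. Kinetic fluorescence was read for 3 min.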

[11] = molecular target: Muscarinic acetylcholine receptor M1 (Homo sapiens) (UniProt P11229); experiment: Cholinergic receptor muscarinic 1 (CHRM1) small molecule antagonists, cell-based qHTS assay (AID 1963588); also: nearly all actives have a fitted effect of over 40% in size
Method in brief: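 Compounds were tested at 15 concentrations in three independent runs. Dye-loaded CHRM1-CHO cells were exposed 5 min at room temperature before stimulation by acetylcholine added at 50nM. Intracellular calcium was read kinetically on FDSS for 3 min.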

[12] = molecular target: Muscarinic acetylcholine receptor M1 (Homo sapiens) (UniProt P11229); experiment: Cholinergic receptor muscarinic 1 (CHRM1) small molecule agonists, cell-based qHTS assay (AID 1963589); also: nearly all actives have a fitted effect of over 35% in size
Method in brief: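 Kinetic fluorescence (1 s intervals) of calcium-sensitive dye in human M1 CHO cells after compound addition; cells pre-incubated 18 h at 37 C/5% CO2 and dye-loaded 1 h.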

[13] = molecular target: Beta-2 adrenergic receptor (Homo sapiens) (UniProt P07550); experiment: Adrenergic beta2 receptor (ADRB2) small molecule antagonists, cell-based qHTS assay (AID 1963592); also: series mostly up to about 92 µM; nearly all actives have a fitted effect of over 50% in size
Method in brief: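 Assay format: CHO-ADRB2 cells, 18-20hr seeding at 37C/5% CO2, then compound plus 1nM isoproterenol agonist mix for 0.5hr RT. Homogeneous time-resolved fluorescence cAMP detection after 1hr, expressed as 665/615 nm ratio.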

[14] = molecular target: D(2) dopamine receptor (Homo sapiens) (UniProt P14416); experiment: Dopamine D2 receptor (DRD2) small molecule agonists, cell-based qHTS assay (AID 1963594); also: nearly all actives have a fitted effect of over 35% in size
Method in brief: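 cAMP accumulation in DRD2-HEK293 cells measured by HTRF after 1 h detection; compounds added 10 min before NKH477 (200nM […]) forskolin-analogue stimulation, 30 min at room temperature, with Ro20-1724 present at 0.1 mM final.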

[15] = p53 small molecule agonists, cell-based qHTS assay (AID 1963582; active = well fitted activation curve with a large enough effect in the signal ratio in the repeat runs, not every such curve was filed as active; the % refers to the signal ratio)
Method in brief: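 Measured: fluorescence from cleaved LiveBLAzer substrate. System: p53RE-bla cells, 16 h compound treatment at 37 C, 2 h substrate step at room temperature.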

[16] = molecular target: 5-hydroxytryptamine receptor 2A (Homo sapiens) (UniProt P28223); experiment: 5-hydroxytryptamine receptor 2A (HTR2A) small molecule agonists, cell-based qHTS assay (AID 1963587); also: nearly all actives have a fitted effect of over 30% in size
Method in brief: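 Kinetic calcium-flux fluorescence (2 min, 1 sec intervals) after compound addition in agonist mode. HTR2A-CHO cells were cultured 18 h, then dye-loaded 1 h at 37 C.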

[17] = cAMP Responsive Elements (CRE) small molecule agonists, cell-based qHTS assay (AID 1963590)
Method in brief: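 Test agents in DMSO were incubated 3 h at 37 C/5% CO2 with CRE-bla HEK 293T cells seeded 18 h earlier; LiveBLAzer B/G FRET substrate was added and read after 2 h at room temperature.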

[18] = cAMP Responsive Elements (CRE) small molecule antagonists, cell-based qHTS assay (AID 1963591; active = well fitted inhibition curve with a large enough effect in the signal ratio in the repeat runs, not every such curve was filed as active; the % refers to the signal ratio)
Method in brief: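 Reporter line CRE-bla HEK 293T in dialyzed-FBS DMEM; cells preincubated 18 h, treated 3 h with compound plus NKH477 (0.25 uM final); LiveBLAzer FRET, 2 h RT.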

[19] = molecular target: Beta-2 adrenergic receptor (Homo sapiens) (UniProt P07550); experiment: Adrenergic beta2 receptor (ADRB2) small molecule agonists, cell-based qHTS assay (AID 1963593);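 also: CHO cells stably overexpressing human ADRB2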
Method in brief: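 CHO cells stably over-expressing ADRB2 were plated overnight at 37C, then dosed with compounds plus a stimulation mix containing 100uM IBMX and 25uM Ro-20-1724 for 0.5hr at room temperature. cAMP was measured by HTRF competition, 1hr.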

[20] = molecular target: D(2) dopamine receptor (Homo sapiens) (UniProt P14416); experiment: Dopamine D2 receptor (DRD2) small molecule antagonists, cell-based qHTS assay (AID 1963595; active = well fitted inhibition curve with a large enough effect in the signal ratio in the repeat runs, with a control signal flat; the % refers to the signal ratio)
Method in brief: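 Cells were plated and grown for 24 h at 37 °C. Ro20-1724 (0.1 mM final) went in first, then compound for 10 min. NKH477 (200 nM) with quinpirole (12 nM) followed for 30 min at RT, then HTRF detection reagents for 1 h.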

Sequence of 5-hydroxytryptamine receptor 2A (Homo sapiens) (P28223 whole entry, looked up): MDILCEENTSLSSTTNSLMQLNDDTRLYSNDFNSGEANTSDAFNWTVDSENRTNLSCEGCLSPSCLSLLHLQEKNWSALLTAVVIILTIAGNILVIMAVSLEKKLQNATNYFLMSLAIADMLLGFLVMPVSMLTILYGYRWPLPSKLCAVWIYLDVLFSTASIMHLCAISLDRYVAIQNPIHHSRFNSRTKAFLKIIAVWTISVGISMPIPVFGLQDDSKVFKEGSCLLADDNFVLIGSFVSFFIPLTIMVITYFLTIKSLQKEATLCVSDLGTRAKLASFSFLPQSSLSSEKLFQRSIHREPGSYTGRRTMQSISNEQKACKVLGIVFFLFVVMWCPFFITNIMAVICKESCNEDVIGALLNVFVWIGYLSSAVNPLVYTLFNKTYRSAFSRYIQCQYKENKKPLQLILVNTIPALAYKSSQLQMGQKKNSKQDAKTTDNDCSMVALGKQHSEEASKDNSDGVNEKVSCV
Sequence of KiSS-1 receptor (Homo sapiens) (Q969F8 whole entry, looked up): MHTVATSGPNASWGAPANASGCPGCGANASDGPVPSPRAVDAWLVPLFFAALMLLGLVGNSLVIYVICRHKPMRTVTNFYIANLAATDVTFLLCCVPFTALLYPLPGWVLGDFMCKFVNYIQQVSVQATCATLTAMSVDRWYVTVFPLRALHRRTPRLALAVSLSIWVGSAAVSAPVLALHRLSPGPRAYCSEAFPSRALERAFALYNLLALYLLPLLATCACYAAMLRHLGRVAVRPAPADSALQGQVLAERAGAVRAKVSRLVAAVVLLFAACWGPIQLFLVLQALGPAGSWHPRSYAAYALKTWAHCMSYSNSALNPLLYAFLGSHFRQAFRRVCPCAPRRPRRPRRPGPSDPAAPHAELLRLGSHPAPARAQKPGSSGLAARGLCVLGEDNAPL
Sequence of Beta-2 adrenergic receptor (Homo sapiens) (P07550 whole entry, looked up): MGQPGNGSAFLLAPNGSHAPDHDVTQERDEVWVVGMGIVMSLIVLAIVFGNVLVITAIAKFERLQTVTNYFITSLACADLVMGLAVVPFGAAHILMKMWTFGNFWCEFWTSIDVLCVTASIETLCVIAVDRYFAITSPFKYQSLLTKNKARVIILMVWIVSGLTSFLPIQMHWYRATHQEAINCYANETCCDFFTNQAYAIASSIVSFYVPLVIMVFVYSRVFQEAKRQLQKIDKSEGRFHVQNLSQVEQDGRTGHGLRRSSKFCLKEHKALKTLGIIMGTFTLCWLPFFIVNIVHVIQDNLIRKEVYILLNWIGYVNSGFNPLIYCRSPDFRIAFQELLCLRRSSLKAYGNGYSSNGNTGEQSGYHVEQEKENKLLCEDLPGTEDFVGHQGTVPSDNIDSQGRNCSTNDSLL
Sequence of Muscarinic acetylcholine receptor M1 (Homo sapiens) (P11229 whole entry, looked up): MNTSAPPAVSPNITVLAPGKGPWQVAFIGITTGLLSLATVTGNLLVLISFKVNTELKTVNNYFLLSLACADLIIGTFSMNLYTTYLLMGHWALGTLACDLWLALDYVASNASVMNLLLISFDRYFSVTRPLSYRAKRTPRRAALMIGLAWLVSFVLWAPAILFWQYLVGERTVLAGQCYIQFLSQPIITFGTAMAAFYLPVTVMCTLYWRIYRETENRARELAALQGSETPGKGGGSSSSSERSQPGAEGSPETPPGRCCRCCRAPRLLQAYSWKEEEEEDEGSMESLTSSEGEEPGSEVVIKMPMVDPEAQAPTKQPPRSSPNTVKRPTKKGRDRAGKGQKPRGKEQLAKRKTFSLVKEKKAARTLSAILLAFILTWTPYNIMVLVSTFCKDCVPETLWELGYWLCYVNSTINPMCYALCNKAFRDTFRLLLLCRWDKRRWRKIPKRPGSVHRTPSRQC
Sequence of Gonadotropin-releasing hormone receptor (Homo sapiens) (P30968 whole entry, looked up): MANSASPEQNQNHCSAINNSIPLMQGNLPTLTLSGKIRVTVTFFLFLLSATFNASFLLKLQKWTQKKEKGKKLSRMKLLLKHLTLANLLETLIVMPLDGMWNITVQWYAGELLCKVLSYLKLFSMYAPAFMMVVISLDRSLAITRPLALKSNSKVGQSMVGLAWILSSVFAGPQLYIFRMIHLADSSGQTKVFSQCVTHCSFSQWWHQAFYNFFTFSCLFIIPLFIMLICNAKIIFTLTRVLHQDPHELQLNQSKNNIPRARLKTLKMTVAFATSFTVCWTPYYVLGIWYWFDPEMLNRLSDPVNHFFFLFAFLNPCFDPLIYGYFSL
Sequence of D(2) dopamine receptor (Homo sapiens) (P14416 whole entry, looked up): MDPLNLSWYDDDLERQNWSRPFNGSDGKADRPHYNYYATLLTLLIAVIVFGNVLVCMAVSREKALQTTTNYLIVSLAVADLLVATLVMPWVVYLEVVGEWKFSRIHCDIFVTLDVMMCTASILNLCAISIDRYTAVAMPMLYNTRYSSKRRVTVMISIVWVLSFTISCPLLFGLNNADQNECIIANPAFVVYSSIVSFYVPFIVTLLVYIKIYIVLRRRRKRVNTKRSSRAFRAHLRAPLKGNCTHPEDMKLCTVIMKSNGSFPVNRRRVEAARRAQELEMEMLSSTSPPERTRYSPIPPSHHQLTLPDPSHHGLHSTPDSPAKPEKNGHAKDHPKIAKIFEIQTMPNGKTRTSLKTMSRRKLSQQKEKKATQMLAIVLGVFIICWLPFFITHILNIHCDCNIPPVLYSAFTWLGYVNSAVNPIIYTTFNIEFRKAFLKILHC

Row | SMILES | Potency [1] | Potency [2] | Potency [3] | outcome [4] | outcome [5] | Potency [6] | Potency [7] | Potency [8] | Potency [9] | Potency [10] | Potency [11] | Potency [12] | Potency [13] | Potency [14] | Potency [15] | Potency [16] | Potency [17] | Potency [18] | Potency [19] | Potency [20]
1 | CCOC(=O)N1CCC(n2c(=O)[nH]c3cc(Cl)ccc32)CC1 | inactive | inactive | inactive | inactive | inactive | inactive | inactive | inactive | inactive | inactive | inactive | inactive | inactive | inactive |  |  |  |  |  | 
2 | O=C(O)C1CCC1 | inactive | inactive | inactive | inactive | inactive | inactive | inactive | inactive | inactive |  | inactive | inactive |  | inactive | inactive | inactive | inactive | inactive | inactive | inactive
3 | O=C(NC(Cc1cc(=O)[nH]c2ccccc12)C(=O)O)c1ccc(Cl)cc1 (configuration not stated) | inactive | inactive | inactive | inactive | inactive | inactive | inactive | inactive | inactive |  | inactive | inactive |  | inactive | inactive | inactive | inactive |  |  | inactive
4 | C[C@H](N)[C@H](O)c1cccc(O)c1 | inactive | inactive | inactive | inactive | inactive | inactive | inactive | inactive | inactive |  | inactive | inactive | inactive | inactive | inactive |  | inactive | inactive |  | inactive
5 | O=C(O)c1cc(O)c2ccccc2c1O | 6.11 µM (active) | 1.72 µM (active) | inactive | inactive | inactive | inactive | inactive | 8.14 µM (active) | inactive | inactive | inactive | inactive | inactive | inactive |  | inactive |  | inactive |  | 
6 | CCCCCC(=O)OCC | inactive | inactive | inactive | inactive | inactive | inactive | inactive | inactive | inactive | inactive | inactive | inactive | inactive |  |  | inactive | inactive | inactive | inactive | inactive
7 | O=C1OCc2ccccc21 | inactive | inactive | inactive | inactive | inactive | inactive | inactive | inactive | inactive |  |  | inactive | inactive | inactive | inactive |  | inactive | inactive | inactive | inactive
8 | Nc1[nH]c(=O)ncc1F | inactive | inactive | inactive | inactive | inactive | inactive | inactive | inactive | inactive |  |  |  | inactive | inactive | inactive |  | inactive | inactive | inactive | inactive

From PubChem BioAssay (Tox21)
